Test results: PubChem BioAssay AID1159580 (chemical genetic matrix, 2015)
Values joined by “and” are separate entries in the source; they are usually repeats but may differ in a detail not shown here. Identical values can stand only once. Out of some 5,500 compounds screened, about 2,000 (36%) were called active. About 18% were inconclusive and are not listed. No stated cut-off is given here; in the data, active means normalized growth mostly below about 0.91 (no sharp cut-off); inconclusive means no clear call, values can overlap the other calls; inactive means mostly above about 0.92. This is one part of the list.

Experiment: chemical genetic growth profiling, strain panel (AID 1159580);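 further: tested at 20 µM; growth read once vehicle control cultures reached saturation at 30 °C; 1 = growth at the plate median or of vehicle wells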
Conditions: S. cerevisiae deletion strains, growth OD

Measured: normalized growth

O=C(CCCN1CCC(O)(c2ccc(Cl)cc2)CC1)c1ccc(F)cc1
inactive: locus YAL030W, strain snc1, stronger effect = lower value 0.991 | locus YAL040C, strain CLN3, stronger effect = lower value 1.02 | locus YBL061C, strain skt5, stronger effect = lower value 0.951 | locus YBR023C, strain chs3, stronger effect = lower value 0.919 | locus YBR171W, strain sec66, stronger effect = lower value 1.03 | locus YBR229C, strain ROT2, stronger effect = lower value 0.981 | locus YCL011C, strain gbp2, stronger effect = lower value 0.948 | locus YCL029C, strain bik1, stronger effect = lower value 0.945 | locus YCL061C, strain MRC1 (second series), stronger effect = lower value 0.979 | locus YCL061C, strain MRC1, stronger effect = lower value 1.01 | locus YCL069W, strain vba3, stronger effect = lower value 0.985 | locus YCR088W, strain abp1, stronger effect = lower value 1.03 | locus YDL005C, strain med2, stronger effect = lower value 1.03 | locus YDL040C, strain nat1, stronger effect = lower value 1.02 | locus YDL101C, strain DUN1, stronger effect = lower value 0.921 | locus YDL185W, strain tfp1, stronger effect = lower value 1.01 | locus YDR001C, strain nth1, stronger effect = lower value 1.04 | locus YDR137W, strain rgp1, stronger effect = lower value 1.04 | locus YDR150W, strain NUM1, stronger effect = lower value 0.949 | locus YDR159W, strain sac3, stronger effect = lower value 1.02 | locus YDR297W, strain sur2, stronger effect = lower value 0.972 | locus YDR334W, strain swr1, stronger effect = lower value 1.04 | locus YDR335W, strain msn5, stronger effect = lower value 0.984 | locus YDR363W, strain ESC2, stronger effect = lower value 0.886 | locus YEL037C, strain rad23, stronger effect = lower value 0.998 | locus YEL061C, strain CIN8 (second series), stronger effect = lower value 1.02 | locus YER002W, strain NOP16, stronger effect = lower value 1.01 | locus YER015W, strain faa2, stronger effect = lower value 0.987 | locus YER016W, strain bim1, stronger effect = lower value 0.943 | locus YER110C, stronger effect = lower value 0.977 | locus YER111C, strain swi4, stronger effect = lower value 1.02 | locus YER155C, strain BEM2, stronger effect = lower value 1.01 | locus YGL078C, strain dbp3, stronger effect = lower value 0.978 | locus YGL167C, strain pmr1, stronger effect = lower value 0.963 | locus YGL173C, strain kem1, stronger effect = lower value 0.951 | locus YGL227W, strain vid30, stronger effect = lower value 1.05 | locus YGL240W, strain doc1, stronger effect = lower value 0.979 | locus YGR078C, strain PAC10, stronger effect = lower value 0.855 and 0.989 | locus YHR079C, strain IRE1 (second series), stronger effect = lower value 0.928 | locus YHR079C, strain IRE1, stronger effect = lower value 0.979 | locus YHR094C, strain hxt1, stronger effect = lower value 1.03 | locus YHR129C, strain ARP1, stronger effect = lower value 0.926 | locus YHR200W, strain rpn10, stronger effect = lower value 0.98 | locus YIL073C, strain SPO22, stronger effect = lower value 1.25 | locus YIL125W, strain kgd1, stronger effect = lower value 1.02 | locus YIR030C, strain dcg1, stronger effect = lower value 0.979 | locus YJL092W, strain hpr5, stronger effect = lower value 0.986 | locus YJL115W, strain asf1, stronger effect = lower value 1.01 | locus YJL134W, strain LCB3, stronger effect = lower value 0.988 | locus YJL154C, strain vps35, stronger effect = lower value 1.03 | locus YJL166W, strain qcr8, stronger effect = lower value 0.912 | locus YJL168C, strain set2, stronger effect = lower value 0.995 | locus YJL187C, strain SWE1, stronger effect = lower value 0.989
0.332 (active) and 0.99 (inactive): locus YJL095W, strain BCK1, stronger effect = lower value
active: locus YAL013W, strain DEP1, stronger effect = lower value 0.797 | locus YAL021C, strain ccr4, stronger effect = lower value 0.903 | locus YAL026C, strain drs2, stronger effect = lower value 0.0861 | locus YBR009C, strain hhf1, stronger effect = lower value 0.889 | locus YBR021W, strain FUR4, stronger effect = lower value 0.535 | locus YBR231C, strain swc5, stronger effect = lower value 0.815 | locus YBR279W, strain paf1, stronger effect = lower value 0.918 | locus YCL016C, strain dcc1, stronger effect = lower value 0.902 | locus YDL035C, strain GPR1, stronger effect = lower value 0.803 | locus YDL074C, strain BRE1, stronger effect = lower value 0.739 | locus YDL192W, strain arf1, stronger effect = lower value 0.751 | locus YDR069C, strain doa4, stronger effect = lower value 0.837 | locus YDR101C, strain arx1, stronger effect = lower value 0.904 | locus YDR162C, strain NBP2, stronger effect = lower value 0.747 | locus YDR195W, strain ref2 1.46 [resistant] | locus YDR318W, strain mcm21, stronger effect = lower value 0.838 | locus YDR388W, stronger effect = lower value 0.413 | locus YDR392W, strain spt3, stronger effect = lower value 0.281 | locus YDR502C, strain sam2, stronger effect = lower value 0.814 | locus YEL003W, strain gim4, stronger effect = lower value 0.909 | locus YEL061C, strain CIN8, stronger effect = lower value 0.923 | locus YER155C, strain BEM2 (second series), stronger effect = lower value 0.42 | locus YER167W, strain BCK2, stronger effect = lower value 0.839 | locus YFR010W, strain ubp6, stronger effect = lower value 0.867 | locus YGL086W, strain mad1, stronger effect = lower value 0.837 | locus YGL248W, strain PDE1, stronger effect = lower value 0.661 | locus YGL253W, strain hxk2, stronger effect = lower value 0.859 | locus YGR135W, strain pre9, stronger effect = lower value 0.73 | locus YGR229C, strain SMI1, stronger effect = lower value 0.324 | locus YGR252W, strain gcn5, stronger effect = lower value 0.368 | locus YHR013C, strain ard1, stronger effect = lower value 0.807 | locus YHR027C, strain rpn1, stronger effect = lower value 0.899 | locus YHR142W, strain chs7, stronger effect = lower value 0.85 | locus YIL066C, strain RNR3, stronger effect = lower value 0.846 | locus YJL095W, strain BCK1 (second series), stronger effect = lower value 0.899 | locus YJL129C, strain trk1, stronger effect = lower value 0.717 | locus YJL164C, strain tpk1, stronger effect = lower value 0.907 | locus YJL187C, strain SWE1 (second series), stronger effect = lower value 0.792
0.794 (active) and 0.973 (inactive): locus YHR030C, strain SLT2, stronger effect = lower value
